The values below come from PubChem BioAssay (NCATS).

A short description of assay [1]: qHTS Assay for Identification of Small Molecule Agonists for Thrombopoietin (TPO) Signaling Pathway (AID 917). In a few lines:
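We measured Glycoprotein IIb promoter–luciferase output in IL-3-starved Ba/F3 murine cells expressing the human TPO receptor after 24 hrs at 37 C with compounds and 26 pM TPO.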

The target in assay [2] is Muscarinic acetylcholine receptor M1 (Rattus norvegicus) (UniProt P08482). The assay is described as follows: qHTS Assay for Antagonists of Acetylcholine Muscarinic M1 Receptor: Kinetic Measurement of Intracellular Calcium Response (AID 943). Further: nearly all actives have a fitted effect of over 75% in size. Further: potency means the concentration at half of the fitted maximal effect. In a few lines: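 CHO cells expressing rat M1 receptor, Fluo-4 loaded, preincubated 10 min with compound, then stimulated with EC80 carbachol (100 nM final). Kinetic calcium fluorescence over 4 min; response taken as peak over basal signal.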
Muscarinic acetylcholine receptor M1 (Rattus norvegicus), sequence (P08482 whole entry, looked up): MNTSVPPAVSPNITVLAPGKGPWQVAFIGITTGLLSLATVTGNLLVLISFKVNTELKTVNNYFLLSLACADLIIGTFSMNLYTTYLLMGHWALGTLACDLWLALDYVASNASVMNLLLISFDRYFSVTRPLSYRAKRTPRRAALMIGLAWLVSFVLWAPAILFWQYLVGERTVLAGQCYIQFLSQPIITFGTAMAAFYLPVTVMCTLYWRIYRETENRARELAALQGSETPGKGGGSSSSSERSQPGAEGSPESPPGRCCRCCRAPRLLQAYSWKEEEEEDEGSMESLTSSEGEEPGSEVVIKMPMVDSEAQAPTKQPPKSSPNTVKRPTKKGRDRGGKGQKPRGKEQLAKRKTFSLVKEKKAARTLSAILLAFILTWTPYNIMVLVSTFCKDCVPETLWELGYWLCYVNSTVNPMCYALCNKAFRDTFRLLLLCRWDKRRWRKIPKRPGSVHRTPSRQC
A general note: qHTS replaces the single test concentration by a dilution series.

Assay [3] shares this target. The assay is described as follows: qHTS Assay for Antagonists of Acetylcholine Muscarinic M1 Receptor: Measurement of IP-One Response (AID 944). Further: nearly all actives have a fitted effect of over 75% in size. Further: potency means the concentration at half of the fitted maximal effect. In a few lines:
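CHO cells stably expressing rat M1, pretreated 10 min with compound, then stimulated 30 min with carbachol at EC80 (200 nM) in LiCl-containing buffer pH 7.4; IP1 accumulation read by HTRF competition (665/620 nm).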

Assay [4] concerns the target Pyruvate kinase (Leishmania mexicana) (UniProt Q27686). In words: qHTS Validation Assay for Inhibitors of Leishmania Mexicana Pyruvate Kinase (AID 945). A digest of the protocol:
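Compounds are tested as eight-point concentration series. Reactions contain 0.2 nM LmPYK E451W, 0.5 mM PEP, 0.1 mM ADP, 7 mM MgCl2 and 50 mM KCl at pH 7.2, run 1 h at room temperature, then read by PKLight luminescence.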

Assay [5] deals with Pyruvate kinase PKM (Homo sapiens) (UniProt P14618). The assay is described as follows: qHTS Assay for Activators of Human Muscle Pyruvate Kinase (AID 954; active means well fitted curve in the direction sought with a large enough effect, not every such curve was filed as active). A digest of the protocol:
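Reaction: 0.1 nM purified PKM2 with 0.5 mM phosphoenolpyruvate and 0.1 mM ADP, room temperature, 1 h. Readout: luciferase-based ATP luminescence after stop reagent. Activators judged against a 0.3 nM enzyme column.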

A short description of assay [6]: qHTS Assay for Identification of Small Molecule Antagonists for Thrombopoietin (TPO) Signaling Pathway (AID 918). Further: potency means the concentration at half of the fitted maximal effect; nearly all actives have a fitted effect of over 60% in size. Conditions: TPO-dependent cell signaling reporter, antagonist mode. A digest of the protocol:
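Murine Ba/F3 cells expressing human TPO receptor and a Glycoprotein IIb promoter-luciferase reporter, IL-3-starved overnight, treated with compound plus TPO at EC50 (26 pM final). After 24 h at 37 C, luminescence read to detect inhibitors.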

Assay [7] is described as follows: Confirmation and Secondary Assay for Modulators of Hemoglobin Beta Chain Splicing at IVS2 705 locus (AID 930).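 Further: HeLa cells stably expressing the EGFP-705 splicing reporter; GFP fluorescence per well restored by corrected splicing of the IVS2-705 intron in EGFP; series mostly up to about 46 µM.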 In a few lines:
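Fluorescence gain (488 nm laser, 500-520 nm PMT) reflects restored correct splicing of a mutant IVS2-705 intron inside EGFP in stably transfected HeLa cells after 2-day compound treatment.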

Several values for one entry are separate records, joined by “and”; a condition that tells them apart may be missing. Equal values may be shown once. Inconclusive results are not listed. Activity calls are given as the source filed them. Unless noted, the call rests on the fitted dose curve; in most records, active means well fitted curve in the direction sought with a large enough effect; inconclusive means small, poorly fitted or top-dose-only effect, or another doubt; inactive means no such curve, though single readings can be large; an effect the other way counts as inactive or inconclusive.

Pyruvate kinase (Leishmania mexicana), sequence (Q27686 2-499 E452W): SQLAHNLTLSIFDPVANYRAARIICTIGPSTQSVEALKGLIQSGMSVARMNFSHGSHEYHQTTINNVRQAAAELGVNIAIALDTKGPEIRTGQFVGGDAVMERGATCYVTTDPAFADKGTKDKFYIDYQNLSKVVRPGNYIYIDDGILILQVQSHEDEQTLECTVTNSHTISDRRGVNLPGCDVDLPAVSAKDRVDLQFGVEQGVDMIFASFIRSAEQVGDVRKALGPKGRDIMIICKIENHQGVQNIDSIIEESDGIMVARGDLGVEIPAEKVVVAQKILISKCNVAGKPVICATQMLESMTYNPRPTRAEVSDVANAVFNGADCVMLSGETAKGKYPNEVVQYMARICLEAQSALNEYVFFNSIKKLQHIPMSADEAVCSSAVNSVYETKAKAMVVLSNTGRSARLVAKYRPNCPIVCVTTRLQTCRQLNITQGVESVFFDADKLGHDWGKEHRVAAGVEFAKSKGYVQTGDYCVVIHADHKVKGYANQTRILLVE
Pyruvate kinase PKM (Homo sapiens), sequence (P14618 whole entry, looked up): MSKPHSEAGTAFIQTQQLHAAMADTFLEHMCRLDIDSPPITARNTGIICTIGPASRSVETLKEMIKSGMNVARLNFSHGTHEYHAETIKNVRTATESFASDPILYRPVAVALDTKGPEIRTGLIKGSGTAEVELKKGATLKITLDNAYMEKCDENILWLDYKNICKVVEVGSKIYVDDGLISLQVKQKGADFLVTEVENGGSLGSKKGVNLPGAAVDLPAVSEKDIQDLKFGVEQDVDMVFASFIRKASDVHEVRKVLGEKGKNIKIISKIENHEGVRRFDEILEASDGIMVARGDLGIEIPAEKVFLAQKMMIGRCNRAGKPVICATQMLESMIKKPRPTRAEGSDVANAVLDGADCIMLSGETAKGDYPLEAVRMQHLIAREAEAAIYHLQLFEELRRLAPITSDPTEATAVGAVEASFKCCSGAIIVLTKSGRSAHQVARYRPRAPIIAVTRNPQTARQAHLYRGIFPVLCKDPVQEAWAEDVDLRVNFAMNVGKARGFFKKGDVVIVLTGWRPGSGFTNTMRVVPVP

As for `OCCN1CCN(CCCN2c3ccccc3C=Cc3ccccc32)CC1`, the molecule was classed as inactive in assay [1] and in assay [5]. The Potency in assay [2] is 3.16 µM (active) and 3.55 µM (active); in assay [3], 3.55 µM (active) and 4.47 µM (active). Further, in assay [4], the Potency entry was “inactive”.
Consider `CNCCCN1c2ccccc2CCc2ccccc21`, for which the Potency in assay [6] was 12.6 µM (active). Besides, the result in assay [7] and in assay [5] was inactive.
Consider `CSc1ccc(C(=O)c2[nH]c(=O)[nH]c2C)cc1`, for which the call in assay [1] and in assay [5] was inactive. Also, the Potency result in assay [4] was “inactive”.
Take `CCN1CCc2nc(N)oc2CC1`: the molecule was called inactive in assay [1] and in assay [5].
In the case of `O=C1CC2(CCCC2)CC(=O)N1CCCCN1CCN(c2ncccn2)CC1`, the molecule was called inactive in assay [1] and in assay [5].
Turning to `O=C(CCNNC(=O)c1ccncc1)NCc1ccccc1`, the call in assay [1] and in assay [5] was inactive. Besides, the Potency entry in assay [2], in assay [3] and in assay [4] was “inactive” throughout.
On to `Cc1ccc(=O)n(-c2ccccc2)c1`, for which the result in assay [1] and in assay [5] was inactive. Also, the Potency entry in assay [2] and in assay [3] was “inactive” each time.
With `NC(N)=NC(=O)Cc1c(Cl)cccc1Cl`, the molecule was called inactive in assay [1] and in assay [5]. For the same molecule, the Potency entry in assay [3] is “inactive”.
As for `CCN(CC)CCOCCOC(=O)C1(c2ccccc2)CCCC1`, the outcome in assay [1], in assay [7] and in assay [5] was inactive.
On to `O=C(O)CN(CCOCCOCCN(CC(=O)O)CC(=O)O)CC(=O)O`, for which the molecule was called inactive in assay [1] and in assay [5]. Moreover, the Potency result in assay [2], in assay [3] and in assay [4] was “inactive” throughout.
Consider `CN(C(=O)CCCOc1ccc2[nH]c(=O)ccc2c1)C1CCCCC1`, for which the outcome in assay [1] and in assay [5] was inactive.
Take `CN(C)CC/C=C1\c2ccccc2COc2ccccc21`: the molecule was classed as inactive in assay [1] and in assay [5].
On to `O=C(O)CP(=O)(O)O`, for which the call in assay [1] and in assay [5] was inactive. Further, the Potency result in assay [2], in assay [3] and in assay [4] was “inactive” each time.
Consider `N[C@@H](COP(=O)(O)O)C(=O)O`, for which the molecule was called inactive in assay [1] and in assay [5]. Also, the Potency result in assay [2], in assay [3] and in assay [4] was “inactive” in each case.
Turning to `Cc1nc2c([nH]1)c(=O)n(C)c(=O)n2Cc1ccco1`, the outcome in assay [1] and in assay [5] was inactive. The Potency result in assay [3] and in assay [4] was “inactive” in each case.
